# Data as given in PubChem BioAssay (NCI).
# This is part of a sample that, as a whole, favours compounds with a hit. Of some 79,000 tested, about 15% had one in any assay. Unmarked numbers belong to inactive results. Active and inactive are the calls of the source. Rule as the data show it: active = growth inhibition above about 70%; inactive = the rest.
# Legend:
# [1] = NCI Yeast Anticancer Drug Screen. Data for the rad52 strain (AID 147);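 also: 0% = growth of vehicle-treated control cultures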; conditions: S. cerevisiae rad52 mutant growth inhibition, stronger effect = higher value
# How it was run: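 Vehicle-treated cultures served as the reference for growth inhibition of compound-exposed yeast bearing a DNA repair mutation.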
# [2] = NCI Yeast Anticancer Drug Screen. Data for the wt1 strain (AID 149);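 also: 0% = growth of vehicle-treated wt1 cultures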; conditions: S. cerevisiae wt1 strain (SPY 50644) growth inhibition, stronger effect = higher value
# How it was run: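 wt1 strain grown with compound or vehicle; inhibition taken from the growth difference.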
# [3] = NCI Yeast Anticancer Drug Screen. Data for the mgt1 strain (AID 153); conditions: S. cerevisiae mgt1 mutant growth inhibition, stronger effect = higher value
# How it was run: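 mgt1 strain exposed; growth vs vehicle control recorded as inhibition.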
# [4] = NCI Yeast Anticancer Drug Screen. Data for the rad50 strain (AID 155);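 also: 0% = growth of vehicle-only cultures of the same strain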; conditions: S. cerevisiae rad50 strain growth inhibition, stronger effect = higher value
# How it was run: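 DNA repair mutant yeast, compound exposure, growth read-out; inhibition is taken relative to vehicle.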
# [5] = NCI Yeast Anticancer Drug Screen. Data for the mec2-1 strain (AID 157); conditions: S. cerevisiae mec2-1 strain, stronger effect = higher value
# How it was run: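 Vehicle-treated cultures served as reference for growth inhibition of compound-exposed mec2-1 yeast.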
# [6] = NCI Yeast Anticancer Drug Screen. Data for the rad14 strain (AID 159);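 also: 0% = growth of vehicle-treated control cultures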; conditions: S. cerevisiae rad14 strain growth inhibition, stronger effect = higher value
# How it was run: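 DNA repair-defective yeast, compound-exposed; % growth inhibition derived by comparison with vehicle-treated controls.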
# [7] = NCI Yeast Anticancer Drug Screen. Data for the sgs1 mgt1 strain (AID 161);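 also: 0% = growth of cultures given vehicle only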; conditions: S. cerevisiae sgs1 mgt1 strain, stronger effect = higher value
# How it was run: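 Test agents were incubated with a DNA-repair-mutant yeast strain. Growth was then read and compared against vehicle-treated controls.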
# [8] = NCI Yeast Anticancer Drug Screen. Data for the CLN2oe strain (AID 163);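 also: 0% = growth of vehicle-only control cultures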; conditions: S. cerevisiae CLN2oe strain, stronger effect = higher value
# How it was run: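 Inhibition relative to vehicle-treated yeast is reported. Cells: strain with genetic alteration in cell-cycle control, grown with compound.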
# [9] = NCI Yeast Anticancer Drug Screen. Data for the cln2 rad14 strain (AID 165);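 also: 0% = growth equal to vehicle treated cultures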; conditions: S. cerevisiae cln2 rad14 strain, stronger effect = higher value
# How it was run: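 Each compound was tested on cln2 rad14 yeast. Inhibition of growth was calculated against vehicle-exposed controls.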
# [10] = NCI Yeast Anticancer Drug Screen. Data for the bub3 strain (AID 167); conditions: S. cerevisiae bub3 mutant strain, stronger effect = higher value
# How it was run: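 In this screen, a yeast mutant lacking normal mitotic checkpoint function is challenged with compound. Relative growth versus vehicle gives the inhibition value.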
# [11] = NCI Yeast Anticancer Drug Screen. Data for the wt2 strain (AID 169);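 also: 0% = growth of vehicle-treated yeast cultures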; conditions: S. cerevisiae wt2 strain growth inhibition, stronger effect = higher value
# How it was run: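 Inhibition of yeast growth was determined after compound treatment, normalised to controls receiving only vehicle.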
# [12] = NCI Yeast Anticancer Drug Screen. Data for the sgs1 strain (AID 173);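 also: 0% = growth of vehicle-only control cultures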; conditions: S. cerevisiae sgs1 mutant, stronger effect = higher value
# How it was run: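 Screen format: yeast with repair or checkpoint alterations, compound exposure, growth read relative to vehicle.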
# [13] = NCI Yeast Anticancer Drug Screen. Data for the mlh1 rad18 strain (AID 175); conditions: S. cerevisiae mlh1 rad18 strain growth inhibition, stronger effect = higher value
# How it was run: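 Vehicle-treated cultures served as the reference for growth inhibition in a yeast strain carrying DNA damage repair alterations exposed to each compound.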
# [14] = NCI Yeast Anticancer Drug Screen. Data for the rad18 strain (AID 177); conditions: S. cerevisiae rad18 mutant growth inhibition, stronger effect = higher value
# How it was run: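 Test articles were incubated with altered yeast defective in DNA damage repair. Results are given as inhibition of growth versus vehicle.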
# [15] = NCI Yeast Anticancer Drug Screen. Data for the rad50EPP+ strain (AID 151);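 also: 0% = growth of vehicle-treated control cultures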; conditions: S. cerevisiae rad50 mutant strain, stronger effect = higher value
# How it was run: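 In this screen, rad50EPP+ yeast were exposed to compounds. Growth inhibition was scored against vehicle-treated controls.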
# [16] = at 5.0 µM (retest, dose inferred, filed as 0.5)
# [17] = at 50.0 µM (retest, dose inferred, filed as 5.0)
structure (smiles),measurement,setting,value
CSc1ccccc1[As](C)C,growth inhibition,[1]; at 1.2 µM,1%
same,growth inhibition,[1]; at 3.7 µM,16%
same,growth inhibition,[1]; at 11.0 µM,84% (active)
same,growth inhibition,[1]; at 33.0 µM,99% (active)
same,growth inhibition,[1]; at 100.0 µM,99% (active)
same,growth inhibition,[2]; at 1.2 µM,-1%
same,growth inhibition,[2]; at 3.7 µM,15%
same,growth inhibition,[2]; at 11.0 µM,88% (active)
same,growth inhibition,[2]; at 33.0 µM,99% (active)
same,growth inhibition,[2]; at 100.0 µM,99% (active)
same,growth inhibition,[3]; at 1.2 µM,-1%
same,growth inhibition,[3]; at 3.7 µM,16%
same,growth inhibition,[3]; at 11.0 µM,75% (active)
same,growth inhibition,[3]; at 33.0 µM,99% (active)
same,growth inhibition,[3]; at 100.0 µM,99% (active)
same,growth inhibition,[4]; at 1.2 µM,7%
same,growth inhibition,[4]; at 3.7 µM,-15%
same,growth inhibition,[4]; [16],96% (active)
same,growth inhibition,[4]; at 11.0 µM,86% (active)
same,growth inhibition,[4]; at 33.0 µM,98% (active)
same,growth inhibition,[4]; [17],99% (active)
same,growth inhibition,[4]; at 50.0 µM,99.3% (active)
same,growth inhibition,[4]; at 100.0 µM,99% (active)
same,growth inhibition,[5]; at 1.2 µM,2%
same,growth inhibition,[5]; at 3.7 µM,24%
same,growth inhibition,[5]; [16],90% (active)
same,growth inhibition,[5]; at 11.0 µM,92% (active)
same,growth inhibition,[5]; at 33.0 µM,99% (active)
same,growth inhibition,[5]; [17],99% (active)
same,growth inhibition,[5]; at 50.0 µM,99.5% (active)
same,growth inhibition,[5]; at 100.0 µM,99% (active)
same,growth inhibition,[6]; at 1.2 µM,5%
same,growth inhibition,[6]; at 3.7 µM,26%
same,growth inhibition,[6]; at 11.0 µM,87% (active)
same,growth inhibition,[6]; at 33.0 µM,99% (active)
same,growth inhibition,[6]; at 100.0 µM,100% (active)
same,growth inhibition,[7]; [16],97% (active)
same,growth inhibition,[7]; [17],99% (active)
same,growth inhibition,[7]; at 50.0 µM,99.5% (active)
same,growth inhibition,[8]; at 1.2 µM,-4%
same,growth inhibition,[8]; at 3.7 µM,-1%
same,growth inhibition,[8]; at 11.0 µM,32%
same,growth inhibition,[8]; at 33.0 µM,99% (active)
same,growth inhibition,[8]; at 100.0 µM,98% (active)
same,growth inhibition,[9]; [16],27%
same,growth inhibition,[9]; [17],98% (active)
same,growth inhibition,[9]; at 50.0 µM,98.1% (active)
same,growth inhibition,[10]; at 1.2 µM,-6%
same,growth inhibition,[10]; at 3.7 µM,13%
same,growth inhibition,[10]; [16],1%
same,growth inhibition,[10]; at 11.0 µM,77% (active)
same,growth inhibition,[10]; at 33.0 µM,99% (active)
same,growth inhibition,[10]; [17],50%
same,growth inhibition,[10]; at 50.0 µM,98.8% (active)
same,growth inhibition,[10]; at 100.0 µM,99% (active)
same,growth inhibition,[11]; at 1.2 µM,-1%
same,growth inhibition,[11]; at 3.7 µM,21%
same,growth inhibition,[11]; at 11.0 µM,85% (active)
same,growth inhibition,[11]; at 33.0 µM,99% (active)
same,growth inhibition,[11]; at 100.0 µM,99% (active)
same,growth inhibition,[12]; at 1.2 µM,4%
same,growth inhibition,[12]; at 3.7 µM,34%
same,growth inhibition,[12]; at 11.0 µM,95% (active)
same,growth inhibition,[12]; at 33.0 µM,99% (active)
same,growth inhibition,[12]; at 100.0 µM,99% (active)
same,growth inhibition,[13]; [16],97% (active)
same,growth inhibition,[13]; [17],99% (active)
same,growth inhibition,[13]; at 50.0 µM,99.5% (active)
same,growth inhibition,[14]; at 1.2 µM,8%
same,growth inhibition,[14]; at 3.7 µM,43%
same,growth inhibition,[14]; at 11.0 µM,92% (active)
same,growth inhibition,[14]; at 33.0 µM,99% (active)
same,growth inhibition,[14]; at 100.0 µM,99% (active)
CCc1cccc(C(C)C)c1NC1=C([n+]2ccc(C)cc2)C(=O)c2ccccc2C1=O,growth inhibition,[1]; at 1.2 µM,2%
same,growth inhibition,[1]; at 3.7 µM,5%
same,growth inhibition,[1]; at 11.0 µM,12%
same,growth inhibition,[1]; at 33.0 µM,42%
same,growth inhibition,[1]; at 100.0 µM,83% (active)
same,growth inhibition,[2]; at 1.2 µM,-2%
same,growth inhibition,[2]; at 3.7 µM,-2%
same,growth inhibition,[2]; at 11.0 µM,-4%
same,growth inhibition,[2]; at 33.0 µM,-3%
same,growth inhibition,[2]; at 100.0 µM,6%
same,growth inhibition,[15]; at 1.2 µM,0%
same,growth inhibition,[15]; at 3.7 µM,7%
same,growth inhibition,[15]; at 11.0 µM,17%
same,growth inhibition,[15]; at 33.0 µM,31%
same,growth inhibition,[15]; at 100.0 µM,38%
same,growth inhibition,[3]; at 1.2 µM,0%
same,growth inhibition,[3]; at 3.7 µM,-1%
same,growth inhibition,[3]; at 11.0 µM,-1%
same,growth inhibition,[3]; at 33.0 µM,4%
same,growth inhibition,[3]; at 100.0 µM,11%
same,growth inhibition,[4]; at 1.2 µM,-2%
same,growth inhibition,[4]; at 3.7 µM,0%
same,growth inhibition,[4]; [16],37%
same,growth inhibition,[4]; at 11.0 µM,25%
same,growth inhibition,[4]; at 33.0 µM,63%
same,growth inhibition,[4]; [17],87% (active)
same,growth inhibition,[4]; at 50.0 µM,89.1% (active)
same,growth inhibition,[4]; at 100.0 µM,81% (active)
same,growth inhibition,[5]; at 1.2 µM,-1%
same,growth inhibition,[5]; at 3.7 µM,-3%
